From PubChem
Most compounds without a hit are left out; they make up all but 19% or so of the library.
TDP1 cell noCPT = qHTS for Inhibitors of human tyrosyl-DNA phosphodiesterase 1 (TDP1): qHTS in cells in absence of CPT; DT40 Tdp1-/- hTDP1 cells, no CPT, ATP luminescence, 48 h; 15% of 420,000 active; Potency, µM (doses to about 46.2 µM), most hits filed as inhibitors; also: nearly all actives have a fitted effect of over 55% in size
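Luminescent ATP content (CellTiter-Glo) served as the growth readout. Knockout chicken DT40 cells expressing human TDP1 were exposed to compounds without camptothecin for a minimum 48 hr at 37 °C.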
IL1B secr inh = blocks inflammasome-driven IL-1 beta release; THP-1 LPS/ATP IL-1B secretion, AlphaLISA, 16 h; stronger effect = lower value; 4.7% of 360,000 active; activity change, % at 57.5 µM; in the data active = activity change below about -50%; inconclusive = mostly about -30% to -49%
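Secreted IL-1B measured by AlphaLISA bead assay after 16 h compound exposure of THP-1 cells; compounds (final up to 57.5 uM) added 1 h before LPS (250 ng/mL) and ATP (1.25 mM) stimulation; lower signal means less secretion.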
TDP1 cell CPT = growth inhibition of DT40 Tdp1-/-;hTDP1 cells with camptothecin (screen for TDP1 inhibitors) | AID 686979 | chicken DT40 Tdp1-/-;hTDP1 cells + 20 nM CPT, ATP luminescence, 48 h | Potency, µM (doses to about 46.2 µM), usual class: inhibitors | 12% of 420,000 active; also: nearly all actives have a fitted effect of over 55% in size
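Chicken DT40 Tdp1-/- cells complemented with human TDP1, 400 cells/well, exposed to compounds plus 20 nM camptothecin for at least 48 h at 37 C; viability read as ATP content by CellTiter-Glo luminescence.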
HT1080 IDH1KD tx = toxicity to HT-1080 IDH1 knockdown cells (counter line); HT-1080 IDH1 knockdown viability, ATP luminescence, 48 h; Potency, µM (doses to about 46.1 µM), actives largely listed as cytotoxic; 2% of 360,000 active; AID 686971
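In this qHTS, HT-1080 cells depleted of IDH1 are exposed for 48 h at 37 °C to compound titrations. Toxicity is scored from CellTiter-Glo luminescence, with DMSO as full viability and medium alone as none.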
HT1080-NT tox = kills 2HG-producing HT-1080-NT fibrosarcoma cells. HT-1080-NT fibrosarcoma viability, CellTiter-Glo ATP luminescence, 48 h. Potency, µM (titrated, usually from 46.1 µM), usual class: cytotoxic. 1.6% of 360,000 active. AID 686970;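 also: NT is the 2HG producing partner of a matched IDH1 knockdown line; nearly all actives have a fitted effect of over 55% in size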
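Viability by CellTiter-Glo luminescence after 48 h compound exposure at 37C of HT-1080-NT cells (750/well, RPMI, 5% FBS). % activity scaled between DMSO wells and medium-only wells, then curve-fitted and categorized by curve class.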
Numbers stand for hits; i = inactive; ? = inconclusive; nt = not tested or not shown; [ ] = dose if it differs, or a comment. Unless noted, calls follow the shape of the dose curve; as a rule, active = well fitted curve in the direction sought with a large enough effect; inconclusive = small, poorly fitted or top-dose-only effect, or another doubt; inactive = no such curve, though single readings can be large; an effect the other way counts as inactive or inconclusive.

SMILES	TDP1 cell noCPT	IL1B secr inh	TDP1 cell CPT	HT1080 IDH1KD tx	HT1080-NT tox
Cc1cccc(OCC(=O)NCC(=O)N/N=C/c2ccc(O)cc2O)c1	5.8µM	i	16µM	18µM	i
COC(=O)c1ccc(Oc2nc(Nc3ccccc3)nc(N(C)C)n2)cc1	21µM	i	?	i	i
Nc1[nH]c(C(=O)c2ccc(Br)cc2)c(-c2ccc(Br)cc2)c1C(=O)NCCc1c[nH]c2ccccc12	18.4µM	i	?	?	?
Cc1cc(C)nc(NCCCc2ccccc2)n1	i	i	i	i	i
O=C(c1ccc(-c2cccc([N+](=O)[O-])c2)o1)N1CCN(c2ccc([N+](=O)[O-])cc2)CC1	4.1µM	i	6.5µM	i	i
CCSc1ccccc1C(=O)N1CCN(c2ccccc2F)CC1	i	i	i	?	i
CCS(=O)(=O)N1Cc2ccccc2CC1C(=O)Nc1cccc(S(=O)(=O)N(C)C)c1 (centres undefined)	i	i	?	i	i
Cc1c(C(=O)Nc2ccc(Cl)cc2)c2ccccn2c1CCc1ccncc1	?	-59	?	i	i
COc1ccc(-c2nc(CSc3nnc(C)n4c3cc3occc34)c(C)o2)cc1OC	11.6µM	nt	10.3µM	nt	nt
CC(=O)Nc1cc(-c2ccccc2Cl)cn2c(-c3ccc(S(C)(=O)=O)cc3)cnc12	?	-50	?	i	?
Cc1c(O)cc2c(c1O)C(=O)CC(c1ccccc1)O2 (centres undefined)	5.8µM	i	5.8µM	23µM	?
COc1nc(-c2ccccc2)ccc1-c1noc(-c2ccccc2F)n1	i	i	?	i	?
CCCc1nc2ccc(NC(C)=O)cc2c(=O)n1Cc1ccc(Cl)cc1	23µM	?	?	i	i
COc1cc(F)ccc1-c1cc(C(=O)NCc2cc(C(F)(F)F)cc(C(F)(F)F)c2)[nH]n1	i	i	?	?	i
COc1cccc(C(=O)NCC(c2ccc3c(c2)OCO3)N2CCN(C)CC2)c1 (centres undefined)	i	nt	i	nt	nt
CCOc1ccc(N(C)S(=O)(=O)c2cc(-c3cc(C)no3)ccc2C)cc1	?	i	?	?	i
O=C(O)CC1NC(=S)N(Cc2ccccc2)C1=O (centres undefined)	18.4µM	i	20.6µM	i	i
CCN(CC)c1ccc(CNc2nc3ccccc3n2CCN2CCCCC2)cc1	?	-104.7	4.61µM	?	16.4µM
CN(C1=C(N2CCOCC2)C(=O)c2ccccc2C1=O)c1ccccc1	16.4µM	-85.9	13µM	i	i
COc1ccc(CC(=O)NC2CC(=O)N(c3ccc(C)c(C)c3)C2)cc1OC (centres undefined)	i	nt	i	nt	nt
COC(=O)c1ccc2c(=O)n(CCN3CCOCC3)c(SCC(=O)Nc3ccc(OC)cc3OC)nc2c1	i	i	i	i	i
CSc1ccc(NC(=O)N2CC=C(n3c(=O)[nH]c4ccccc43)CC2)cc1	8.2µM	i	8.2µM	?	i
N#Cc1c(NCc2ccccc2)ccnc1Cl	21µM	i	?	i	i
CC1=C(C(=O)N(C)C)CC(CC(=O)NCC2CCCCC2)C(=O)N1Cc1ccccc1 (centres undefined)	i	i	i	i	i
CCOc1ccccc1/C=N/NC(=O)c1cccc(S(=O)(=O)N(CC)CC)c1	i	i	i	i	i
SMILES	TDP1 cell noCPT	IL1B secr inh	TDP1 cell CPT	HT1080 IDH1KD tx	HT1080-NT tox
Cn1c(=O)[nH]c(=O)c2c1nc(Br)n2C/C=N/NC(=O)c1ccccc1	i	nt	i	i	i
c1ccc(N2CCOCCOCCOCCOCCOCC2)cc1	i	i	i	i	i
COc1cc(OC)cc(-c2noc([C@@H]3O[C@H](CO)[C@H](O)[C@H](O)[C@H]3O)n2)c1	i	i	i	i	?
Cn1c(CSCc2ccc(F)cc2)nnc1SCC(=O)Nc1nccs1	13µM	i	10µM	i	i
Cc1ccccc1C(=O)Nc1sc2c(c1C(=O)N1CCCCC1)CCC(C)C2 (centres undefined)	?	nt	18.4µM	nt	nt
O=C(NC(c1ccccc1)c1ccsc1)C1CCN(Cc2ccc(Oc3ccccc3)cc2)CC1 (centres undefined)	18.4µM	?	?	14.6µM	18.4µM
CCCCN(C(=O)c1ccc(-c2ccc(Cl)cc2)o1)c1c(N)n(CCCC)c(=O)[nH]c1=O	?	i	?	i	i
CC(c1ccncn1)N(C)Cc1nc(-c2ccc(C(F)(F)F)cc2)no1 (centres undefined)	?	i	18µM	i	i
Cc1ccc(-c2nc(-c3ccc(Cl)cc3)sc2CC(=O)O)c(C)c1	i	i	i	i	i
COc1ccc(/C=C2\SC(=S)N(CCC(=O)NC3CCCC3)C2=O)cc1OC	16µM	i	?	i	i
N#Cc1ccccc1Sc1ccccc1C(=O)NCC(c1ccco1)N1CCCC1 (centres undefined)	?	i	23µM	i	i
NC(=O)c1ccsc1NC(=O)COC(=O)c1ccccc1F	i	i	i	i	i
O=C(c1ccccc1)C1CCN(C(=O)C2CCC(=O)N(Cc3ccccc3F)C2)CC1 (centres undefined)	21µM	i	16µM	i	i
CCC(=O)N1CCCC1(C)C(=O)Nc1ccc2scnc2c1 (centres undefined)	i	i	i	?	?
COc1ccc(-c2cnc3c(NC(C)=O)cc(-c4cccc(C(=O)NCCO)c4)cn23)cc1OC	21µM	-55	21µM	i	i
COc1cc2c(cc1OC)C(c1ccccc1F)NCC2 (centres undefined)	?	i	i	i	i
CN1CCSc2ccc(C(=O)Nc3cccc(F)c3)cc21	?	-53	?	i	i
Cc1ccc(CN(C(=O)COc2ccc(C)c(C)c2)C2CCS(=O)(=O)C2)o1 (centres undefined)	?	i	?	i	i
O=C(NC1CCN(Cc2ccccc2)CC1)c1ccc(Cl)cc1Cl	?	i	i	i	i
COc1ccc(NC(=O)c2cc(S(=O)(=O)NCC3COc4ccccc4O3)ccc2F)cc1 (centres undefined)	?	?	?	i	i
COc1ccc2c(=O)cc(-c3ccccc3F)oc2c1	21µM	-61	?	i	i
CC1=C(C(=O)NC2CCCc3c2cnn3-c2cccc(C)c2C)OCCO1 (centres undefined)	8.2µM	i	21µM	?	i
COc1ccc(NC(=O)/C=N/O)cc1	i	i	i	i	i
COc1ccc(-c2cc(C)no2)cc1S(=O)(=O)N(C)c1ccc(C)cc1	9.2µM	i	10µM	?	?
CC1=CN2C(=N)/C(=C/c3ccco3)C(=O)N=C2S1	i	i	i	i	i
